PostGolgi yeast: phenotypic screen on post-Golgi transport, primary screen; post-Golgi transport phenotypic cell assay; inhibition, % at 10 µM; 98,000 tested, 0.9% active;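 further: yeast cells grown in 1536-well plates; yeast grown about 18 h at 30C before absorbance read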
CYP2C9 inhib: blockers of cytochrome P450 2C9 activity – biochemical, luminescence, ADME assay, primary screen; 96,000 tested, 20% active; P11712; AID 777, 2007; CYP2C9 Supersomes, luciferin-H conversion; inhibition, % at 5 µM;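 active means blocking of liver enzyme CYP2C9 beyond about 50% at 5 µM, limit read from the data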
Target sequence (P11712 whole entry, looked up): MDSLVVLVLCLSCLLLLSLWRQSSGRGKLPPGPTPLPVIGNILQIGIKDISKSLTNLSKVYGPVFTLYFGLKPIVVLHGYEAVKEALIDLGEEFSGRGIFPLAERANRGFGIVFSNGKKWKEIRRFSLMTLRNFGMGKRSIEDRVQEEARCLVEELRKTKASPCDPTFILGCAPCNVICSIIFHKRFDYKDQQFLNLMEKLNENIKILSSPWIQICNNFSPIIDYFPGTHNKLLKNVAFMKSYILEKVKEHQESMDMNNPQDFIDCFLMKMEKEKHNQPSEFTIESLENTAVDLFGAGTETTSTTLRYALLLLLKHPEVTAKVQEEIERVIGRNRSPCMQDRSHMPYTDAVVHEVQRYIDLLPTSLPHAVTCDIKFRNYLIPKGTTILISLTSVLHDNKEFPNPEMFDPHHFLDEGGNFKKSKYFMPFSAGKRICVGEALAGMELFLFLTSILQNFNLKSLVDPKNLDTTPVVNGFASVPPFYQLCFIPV
CYP2C19 inhib: blockers of cytochrome P450 2C19 activity – biochemical, luminescence, ADME assay, primary screen | P33261 | inhibition, % at 5 µM | 96,000 tested, 21% active | CYP2C19 Supersomes, luciferin-H EGE luminescence, 30 min;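 active means CYP2C19 inhibition above a set limit at 5 µM in the primary screen, cut at about 50% in these data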
CYP2C9 activ: human CYP2C9 activators, primary screen, biochemical, luminescence; Cytochrome P450 2C9 (Homo sapiens), P11712; recombinant CYP2C9, luciferin-H conversion; hits give high values; factor 1 = untreated enzyme, 0 = blocked; activation factor at 5 µM; 96,000 tested, 1.4% active; AID 1024, 2008;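 active means activation factor of 2 or more for CYP2C9 at a 5 µM dose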
CYP2C19 act: human CYP2C19 activators, primary screen, biochemical, luminescence | Cytochrome P450 2C19 (Homo sapiens), P33261 | recombinant CYP2C19, luciferin-H EGE luminescence; hits give high values; 0 = fully inhibited enzyme, 1 = untreated enzyme | activation factor at 5 µM | 96,000 tested, under 10 active | AID 1025, 2008;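 active means activation factor of at least 2 at 5 µM in the primary screen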
PostGolgi ctrl: growth inhibition of yeast control strain, primary screen, counter-screen for post-Golgi transport modulator project; efflux-deficient yeast background strain, growth absorbance A615, 16 h; inhibition, % at 10 µM; 98,000 tested, 5% active
Hits are given with their value; i = inactive; nt = no result given. In the library only some 32% were active in any assay of this set; here they are far more common. Unless noted, no stated cut-off is given here; in the data, active means inhibition above about 30%; inactive means the rest.

SMILES | PostGolgi yeast | CYP2C9 inhib | CYP2C19 inhib | CYP2C9 activ | CYP2C19 act | PostGolgi ctrl
COc1ccc(S(=O)(=O)N(CCCN2CCCC2=O)Cc2cc3cc(C)c(C)cc3[nH]c2=O)cc1 | i | 68 | i | i | i | i
C#CCN1C(=O)C(O)(CC(=O)c2ccc(OC)c(OC)c2)c2ccccc21 (stereo unspecified) | i | i | i | i | i | i
Cc1ccc2cc(C(c3nnnn3Cc3ccccc3)N3CCc4ccccc43)c(=O)[nH]c2c1 (stereo unspecified) | i | i | i | i | i | i
O=C(NC1CCCCCCC1)c1ccc(S(=O)(=O)N2CCCC2)cc1 | i | i | i | i | i | i
C=CCn1c(=O)c(C(=O)NCCNCC)c(O)c2ccccc21 | i | i | i | i | i | i
O=S(=O)(c1cccc(C(F)(F)F)c1)N1CCC(c2cc(-c3cccc4ccccc34)n[nH]2)CC1 | i | i | i | i | i | i
Cc1cc(NC(=O)c2cc(-c3ccncc3)nc3c(C)cccc23)no1 | i | 97 | 90 | i | i | i
Cc1ccc2occ(C(c3nnnn3Cc3ccccc3)N3CCOCC3)c(=O)c2c1 (stereo unspecified) | i | i | i | i | i | i
Cc1ccc2occ(C(c3nnnn3C3CCCC3)N3CCN(C(=O)c4ccco4)CC3)c(=O)c2c1 (stereo unspecified) | i | 83 | 82 | i | i | i
CC(=O)C1=C(C)NC(C)=C(C(C)=O)C1c1cccs1 | i | 62 | 94 | i | i | i
O=C(CSc1ncc(-c2ccc(F)cc2)n1Cc1ccco1)Nc1nccs1 | i | i | i | i | i | i
O=C(O)c1cccc(CN2C(=O)CSC2=O)c1 | i | i | i | i | i | 35.7
C=CCN1C(=O)/C(=C\c2ccc(Cl)cc2)N=C1SCC(=O)NC1CCCCC1 | i | i | i | i | i | i
C=C(C)c1cccc(C(C)(C)NC(=O)N2CCC(C)CC2)c1 | i | i | i | i | i | i
CCc1ccccc1NC(=O)N1C2CCCC1CC(NC(C)=O)C2 (stereo unspecified) | i | i | i | i | i | i
O=C(Nc1ccccc1C(=O)O)c1ncn[nH]1 | i | i | i | i | i | i
CC(=O)c1cccc(NC(=O)C2CCCN(S(=O)(=O)c3cccc4cccnc34)C2)c1 (stereo unspecified) | i | i | i | i | i | i
C=CCSc1nc2sc(C)c(C)c2c(=O)[nH]1 | i | nt | nt | nt | nt | i
CCOc1ccc(-n2cc(C(=O)Nc3cccc(OC)c3)c3cc(OC)c(OC)cc3c2=O)cc1 | i | i | i | i | i | i
CCCc1nnc(SCc2ccc(OC)cc2)n1N | i | i | 51 | i | i | i
COC(=O)CSc1nc(C(C)C)nc2ccccc12 | i | i | 80 | i | i | i
CC1(C)C(c2cccs2)=[N+]([O-])C2(CCCCC/C2=N\NC(N)=O)N1O (stereo unspecified) | i | i | i | i | i | i
CCOc1ccc(N/C=C/C(=O)c2ccc3ccccc3c2)c([N+](=O)[O-])c1 | i | i | i | 2.1 | i | i
COc1ccc(NC(=O)c2cc(-c3cccs3)on2)cc1OC | i | i | i | i | i | i
O=C(Nc1ccccc1C(=O)O)c1ccc(Br)o1 | i | i | i | i | i | i
SMILES | PostGolgi yeast | CYP2C9 inhib | CYP2C19 inhib | CYP2C9 activ | CYP2C19 act | PostGolgi ctrl
COc1ccc(NC(=O)Nc2ccc(N3CCCC3=O)cc2)cc1OC | i | i | i | i | i | i
Cc1cc(NC(=O)CN2CCN(c3ccccc3O)CC2)no1 | i | i | i | i | i | i
COC(=O)CCc1c(C)[nH]c(C(=O)OCc2ccccc2)c1C | i | i | 62 | i | i | 31
COc1ccc(COn2c(=O)c(C)[n+]([O-])c3ccccc32)cc1OC | i | 74 | 52 | i | i | i
O=C(NC1CCN(Cc2nnnn2CCc2ccccc2)CC1)c1ccccc1F | i | i | i | i | i | i
Cn1c(C(=O)NCCN2CCc3ccccc3C2)cc2c(=O)n(C)c3ccccc3c21 | i | i | i | i | i | 34.1
CN(C)CCCOC(=O)C1c2ccccc2Oc2ccccc21 | i | i | 74 | i | i | i
CCCn1c(C)cc(C(=O)CSc2nnc3n(CCC)c(=O)c4ccccc4n23)c1C | nt | i | i | i | i | nt
CCOC(=O)COc1cc2c3c(c(=O)oc2cc1C)CCCC3 | i | 60 | i | i | i | i
COc1cccc(-c2nc(CS(=O)CC(=O)NCc3ccccc3Cl)c(C)o2)c1 (stereo unspecified) | i | 64 | i | i | i | i
O=C(COc1cc(=O)n2c(n1)SCCC2)c1ccccc1 | i | i | i | i | i | i
CCOc1cc(C2c3c(oc4cc(C)c(Cl)cc4c3=O)C(=O)N2Cc2ccco2)ccc1O (stereo unspecified) | i | i | i | i | i | i
O=C1NCCc2c1[nH]c1c(Cl)ccc(Cl)c21 | i | i | i | 2.4 | i | i
O=C(NCc1ccco1)C1CCN(c2nnc(-n3cccc3)s2)CC1 | i | i | i | i | i | i
O=C(CCCn1c(=S)[nH]c2ccsc2c1=O)NCc1ccco1 | i | i | i | i | i | i
CCS(=O)(=O)N1CCN(c2c(Cl)cccc2[N+](=O)[O-])CC1 | i | i | 52 | i | i | i
Cc1cc(C)nc(SCc2nnc(SCC(=O)Nc3ccc(C)c(C)c3)o2)n1 | i | 74 | 88 | i | i | i
Cc1cc(C)c(C#N)c(SCC(=O)CC(=O)OC(C)C)n1 | i | 52.8 | 91.3 | i | i | i
O=C1c2ccccc2C(=O)N1CC1c2ccccc2CCN1S(=O)(=O)c1cnc[nH]1 (stereo unspecified) | i | 97 | 78 | i | i | i
O=C1CC(c2c[nH]c3ccccc23)C(=O)N1 (stereo unspecified) | i | i | i | i | i | i
NC(=O)c1oc2ccccc2c1NC(=O)c1ccccc1 | i | i | i | 3.8 | i | i
CCC(C)n1nccc1NC(=O)C(C)OC(=O)c1cc2ccccc2[nH]1 (stereo unspecified) | i | i | 97.0 | i | i | i
CN(C)c1ccc(NC(=O)c2ccc(COc3cccc(Cl)c3)o2)cc1 | i | 71 | i | i | i | i
CCc1nn(C(C)C(=O)NCCc2ccc(OC)c(OC)c2)c(=O)c2cc3occc3n12 (stereo unspecified) | i | i | i | i | i | i
O=S1(=O)C=C(Oc2ccc(F)cc2)c2ccccc21 | i | i | 81.4 | i | i | i
SMILES | PostGolgi yeast | CYP2C9 inhib | CYP2C19 inhib | CYP2C9 activ | CYP2C19 act | PostGolgi ctrl
CCOC(=O)C1CCN(Cc2ccc(OC)cc2OC)CC1 | i | i | i | i | i | i
N#Cc1cn(CCOc2ccccc2F)c2ccccc12 | i | 100 | 98 | i | i | 58
Cc1ccc(C(=O)Nc2nncs2)cc1S(=O)(=O)N1CCOCC1 | i | i | i | i | i | i
O=C(CSc1ccc2nnc(-c3ccncc3)n2n1)Nc1ccc2c(c1)OCCO2 | i | 56 | i | i | i | i
CCc1sc(C(=O)Nc2cc(Cl)ccc2N2CCCCC2)cc1C | 64 | i | i | i | i | 41
CCNC(=O)CC1C(=O)N(c2ccc(C)cc2)C(=O)N1Cc1ccccn1 (stereo unspecified) | i | i | i | i | i | i
Cc1nc(C2CC(=O)OC23CCCCC3)cs1 (stereo unspecified) | nt | i | 78.0 | i | i | nt
